{"source": "PubChem BioAssay AID488969", "about": "(Vanderbilt High Throughput Screening Facility, 2010)", "note": "In all, about 110,000 compounds were measured (“z-score”: median about -0.1, highest 2% from about 2 on). Only a selection was taken, and the highest values are over-represented in it overall. Calls of active or inactive are those of the source.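 Rule for the calls: active = z-score in the third read window above 3 or below -3; inactive = the rest.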", "data": [{"molecular_target": "Metabotropic glutamate receptor 8 (Rattus norvegicus) (UniProt P70579)", "sequence (P70579 whole entry, looked up)": "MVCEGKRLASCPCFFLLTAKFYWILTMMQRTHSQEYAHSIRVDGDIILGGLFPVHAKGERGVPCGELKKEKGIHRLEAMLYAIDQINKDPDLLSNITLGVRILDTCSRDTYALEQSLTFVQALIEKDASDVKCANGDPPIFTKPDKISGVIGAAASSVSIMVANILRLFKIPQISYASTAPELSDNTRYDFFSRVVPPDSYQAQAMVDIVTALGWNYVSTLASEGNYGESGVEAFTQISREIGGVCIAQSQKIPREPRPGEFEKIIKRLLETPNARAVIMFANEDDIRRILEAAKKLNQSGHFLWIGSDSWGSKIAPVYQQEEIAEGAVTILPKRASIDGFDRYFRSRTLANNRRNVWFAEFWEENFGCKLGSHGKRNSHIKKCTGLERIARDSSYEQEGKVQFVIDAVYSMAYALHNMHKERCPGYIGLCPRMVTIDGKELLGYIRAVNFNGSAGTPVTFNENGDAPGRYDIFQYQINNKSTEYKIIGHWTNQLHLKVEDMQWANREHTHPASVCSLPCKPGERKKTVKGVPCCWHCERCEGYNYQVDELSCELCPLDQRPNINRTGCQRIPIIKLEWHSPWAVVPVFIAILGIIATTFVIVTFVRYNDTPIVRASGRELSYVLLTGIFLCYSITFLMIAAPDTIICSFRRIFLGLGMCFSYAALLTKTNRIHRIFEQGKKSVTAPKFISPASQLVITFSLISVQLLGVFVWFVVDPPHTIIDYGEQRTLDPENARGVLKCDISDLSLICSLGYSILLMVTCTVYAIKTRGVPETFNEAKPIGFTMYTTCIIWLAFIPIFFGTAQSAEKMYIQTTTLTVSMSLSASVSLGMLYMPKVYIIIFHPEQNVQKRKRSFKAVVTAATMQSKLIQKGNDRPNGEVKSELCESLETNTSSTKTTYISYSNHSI", "test": "rat mGluR8 modulators via GIRK flux, primary screen, cell-based, thallium flux, HTS (AID 488969)", "conditions": "HEK293 rat mGluR8, GIRK (G protein-gated inwardly rectifying potassium channel) thallium flux, FluoZin2; at 10 µM; stronger effect = higher value; submaximal glutamate (EC20) added with thallium", "values": [{"smiles": "Cc1cccc(N(CC(=O)Nc2ccccc2F)S(C)(=O)=O)c1", "z-score": -0.443}, {"smiles": "CC(=O)c1ccc(N2CCCC2)c(F)c1", "z-score": 2.4}, {"smiles": "Cc1nn(CCC#N)c(NC(=O)c2ccc(Cl)cc2Cl)c1P(=O)(Nc1ccc([N+](=O)[O-])cc1)N1CCOCC1", "note": "(stereo not drawn)", "z-score": -0.0204}, {"smiles": "COc1ccc(C2C3=C(CC(C)(C)CC3=O)Oc3ncn(Cc4ccccc4)c(=N)c32)cc1", "note": "(stereo not drawn)", "z-score": 2.84}, {"smiles": "CNC(=O)c1ccc(-n2nc(C)cc2-c2ccccc2)cc1", "z-score": -0.167}, {"smiles": "O=C(Nc1ccncc1)c1cccc(F)c1", "z-score": 0.415}, {"smiles": "CC(C)CCNC(=O)c1ccc(CSCc2cccc(F)c2)o1", "z-score": "-3.86 (active)"}, {"smiles": "COc1ccc(NC(=O)Nc2cc(C)ccc2OC)cc1", "z-score": 2.83}, {"smiles": "COc1ccc(OC)c(NC(=O)C(=O)NNC(=O)c2cccs2)c1", "z-score": 1.69}, {"smiles": "CCC(CC)NC(=O)/C=C/c1ccccc1Cl", "z-score": -0.178}, {"smiles": "O=C(Nc1ccccc1)N(C1=NCCCCS1)c1cccc2ccccc12", "z-score": -0.463}, {"smiles": "Cc1nn(CC(=O)Nc2ccc(Cl)c(S(=O)(=O)N(C)C)c2)c(C)c1[N+](=O)[O-]", "z-score": "4.55 (active)"}, {"smiles": "CCCN(CCC)S(=O)(=O)c1ccc(C(=O)Nc2nnc(CSC)o2)cc1", "z-score": 0.35}, {"smiles": "O=c1[nH]c(/C(Cl)=C/c2cccc(C(F)(F)F)c2)nc2cc(Cl)ccc12", "z-score": -0.0389}, {"smiles": "COC(=O)c1nnn(CC(=O)Nc2cccc(Cl)c2C)c1C(=O)OC", "z-score": -0.193}, {"smiles": "Cc1oc2c(C)c3oc(=O)c4c(c3cc2c1C)CCC4", "z-score": -0.532}, {"smiles": "CC(=O)Nc1ccc(NC(=O)CSCc2cnn(-c3ccccc3)c2-n2cccc2)cc1", "z-score": -0.225}, {"smiles": "COc1ccc(/C=C/C(=O)NC(=S)Nc2cc3oc4ccccc4c3cc2OC)cc1", "z-score": 0.0202}, {"smiles": "O=C(Nc1ncc(C(F)(F)F)cc1Cl)C1COc2ccccc2O1", "note": "(stereo not drawn)", "z-score": -0.304}, {"smiles": "CNC(=S)N/N=C/c1c(C)nn(-c2cccc(Cl)c2)c1Cl", "z-score": -0.134}, {"smiles": "Cc1ccc(C(=O)NC(=S)Nc2ccccc2C(F)(F)F)cc1", "z-score": "6.32 (active)"}, {"smiles": "Cc1cc(C)nc(SCC(=O)c2c(N)n(C)c(=O)n(C)c2=O)n1", "z-score": -0.282}, {"smiles": "CC1CCC2(CC1)NC(=S)N(c1ccccc1)N2", "note": "(stereo not drawn)", "z-score": 0.323}, {"smiles": "Brc1ccc(CN2C3=NCCCN3c3ccccc32)cc1", "z-score": 0.755}, {"smiles": "COc1ccc2oc(C(=O)C3CC3)c(N)c2c1", "z-score": 1.19}, {"smiles": "Cc1ccc(CNC(=O)CCCOc2cc(=O)n(C)c3ccccc23)o1", "z-score": -0.129}, {"smiles": "O=C(Nc1cccc(-c2nnc(-c3ccccc3)o2)c1)C1CCCCC1", "z-score": -0.0325}, {"smiles": "CC1CC(C)CN(C(=S)Nc2ccc(OC(F)F)cc2)C1", "note": "(stereo not drawn)", "z-score": -0.115}, {"smiles": "O=C(COC(=O)c1ccc2c(=O)n3c(nc2c1)CCC3)Nc1ccccc1F", "z-score": -0.441}, {"smiles": "CCOC(=O)C1CCCN(C(=O)c2cc(=O)c3ccccc3o2)C1", "note": "(stereo not drawn)", "z-score": 2.91}, {"smiles": "CC1CCc2nn(CC(=O)N3CCN(C(=O)c4ccco4)CC3)cc2C1", "note": "(stereo not drawn)", "z-score": "3.92 (active)"}, {"smiles": "CCCCCCCCCCn1c2c(c(=N)c3c1CCC3)CCC2", "z-score": 0.554}, {"smiles": "O=C(CCCOc1ccccc1)Nc1nccs1", "z-score": -1.29}, {"smiles": "COc1ccc(CNC(=O)c2cnc3n(c2=O)CCS3)cc1", "z-score": -0.183}, {"smiles": "Nc1c(CO)nnn1-c1ccccc1", "z-score": -0.379}, {"smiles": "Cn1nnc(NC(=O)CSc2nnnn2-c2ccc(F)cc2)n1", "z-score": 0.0243}, {"smiles": "O=C(CN1CCCCCCC1)N/N=C/c1ccc(F)c(F)c1", "z-score": -0.563}, {"smiles": "CCOc1ccc(-c2nc(-c3ccc(OC)cc3)no2)cc1OCC", "z-score": 2.87}, {"smiles": "O=C(CSc1ncn(-c2ccccc2)n1)Nc1ccc(Br)cn1", "z-score": -0.314}, {"smiles": "O=C(CN1CCCCC1)Nc1cccc(Cl)c1Cl", "z-score": -0.108}, {"smiles": "O=C(COc1ccccc1)N1CCc2ccccc21", "z-score": -0.0743}, {"smiles": "CCOC(=O)N1CCN(CC(O)COCc2ccc(OC)c(OC)c2)CC1", "note": "(stereo not drawn)", "z-score": 0.0416}, {"smiles": "O=C(O)c1ccccc1C(=O)Nc1n[nH]c(=S)s1", "z-score": -0.153}, {"smiles": "Cc1c(Cl)cccc1NC(=S)NNc1ncc(C(F)(F)F)cc1Cl", "z-score": 0.506}, {"smiles": "Cc1cc(C)c(OCCCCCNCCO)c(C)c1", "z-score": 1.43}, {"smiles": "CCOC(=O)CNS(=O)(=O)c1ccc(C(=O)O)cc1", "z-score": 0.207}, {"smiles": "COCc1cc(=O)[nH]c(Nc2nc(C)c3cc(OC)ccc3n2)n1", "z-score": -0.401}, {"smiles": "Cc1ccc(/C=C/C(=O)C2C(=O)c3ccccc3C2=O)cc1", "z-score": 0.871}, {"smiles": "COc1ccc(-n2c(=O)[nH]cc(C(=O)Nc3ccc(NC(C)=O)cc3)c2=O)cc1", "z-score": "9.34 (active)"}, {"smiles": "COCCCn1c(SCc2nnc(-c3ccccc3)o2)nc2sc3c(c2c1=O)CCC3", "z-score": -0.256}, {"smiles": "CC(=O)c1c(C)[nH]c(C(=O)COc2cc(C)cc(C)c2)c1C", "z-score": "4 (active)"}, {"smiles": "CCNS(=O)(=O)c1cc(S(C)(=O)=O)ccc1Cl", "z-score": "8.32 (active)"}, {"smiles": "Cc1cccc(NC(=S)NNC(=O)c2csc3c2CCC(C)C3)c1", "note": "(stereo not drawn)", "z-score": "9.39 (active)"}, {"smiles": "CN(C)c1ccc(CN(C(=O)COc2ccccc2)C2CCS(=O)(=O)C2)cc1", "note": "(stereo not drawn)", "z-score": -0.709}, {"smiles": "Cc1nn2c(NCCCN3CCOCC3)c3c(nc2c1-c1ccccc1)CCC3", "z-score": -0.0116}, {"smiles": "Cc1ccccc1-c1nc(CN2CCC(C(=O)NCCCN3CCOCC3)CC2)c(C)o1", "z-score": -0.636}, {"smiles": "COc1ccc(N2CCN(S(=O)(=O)c3cccc(C(F)(F)F)c3)CC2)cc1", "z-score": -0.0298}, {"smiles": "N#C/C(=C\\c1ccc(-c2cccc(C(F)(F)F)c2)o1)C(=O)Nn1cnnc1", "z-score": -0.113}, {"smiles": "OC(CN1C2=NCCCN2c2ccccc21)c1ccc(Cl)cc1", "note": "(stereo not drawn)", "z-score": 0.782}, {"smiles": "Cc1nn(CC(=O)Nc2cc(S(=O)(=O)N(C)C)ccc2Cl)c(C)c1[N+](=O)[O-]", "z-score": 0.164}, {"smiles": "CC(=O)Nc1ccc(S(=O)(=O)N(C)CC(=O)OCC(=O)Nc2cccnc2Cl)cc1", "z-score": -0.172}, {"smiles": "O=C1C2CCCCC2C(=O)N1c1cccc(OS(=O)(=O)c2ccccc2)c1", "note": "(stereo not drawn)", "z-score": -0.275}, {"smiles": "CCn1c(NC(=S)Nc2ccccc2)nc2ccccc21", "z-score": "15.2 (active)"}, {"smiles": "O=C(O)C1CCCN1C(=O)c1cccs1", "note": "(stereo not drawn)", "z-score": 0.319}, {"smiles": "COc1ccc(CN2CCNC(=O)C2CC(=O)O)cc1OC", "note": "(stereo not drawn)", "z-score": "3.61 (active)"}, {"smiles": "CC(=C/C(=O)O)/C=C/c1cccs1", "z-score": -0.429}, {"smiles": "CCN(C(=O)CN1CCN(c2ccccc2O)CC1)c1c(N)n(Cc2ccccc2)c(=O)[nH]c1=O", "z-score": "14.3 (active)"}, {"smiles": "O=C(c1ccc(CS(=O)(=O)c2ccc(Br)cc2)o1)N1CCN(c2ccccn2)CC1", "z-score": -0.169}, {"smiles": "CCOc1ccc(Cl)cc1CNCCNCCO", "z-score": 0.172}, {"smiles": "COC(=O)COc1ccc(S(=O)(=O)N2CCc3ccccc3C2)cc1", "z-score": -0.687}, {"smiles": "COc1ccc2nc(NC(=S)N(C)C)sc2c1", "z-score": "14.8 (active)"}, {"smiles": "CCCOc1cccc(C(=O)NC(=S)Nc2ccccc2)c1", "z-score": 0.0309}, {"smiles": "Cc1ccc(NC(=O)Cn2nnc(-c3ccccc3NC(=O)c3cccs3)n2)cc1", "z-score": -0.57}, {"smiles": "Cc1cccc(-c2nnc(SCC(=O)N3c4ccccc4CCc4ccccc43)n2C)c1", "z-score": -0.366}, {"smiles": "COc1ccccc1N1CCN(C(=O)c2cc(-c3ccco3)on2)CC1", "z-score": -0.34}, {"smiles": "C=CCNC(=O)C1CC(=O)N(c2ccc(OCC(=O)Nc3ccc(OC)cc3)cc2)C1", "note": "(stereo not drawn)", "z-score": -0.466}, {"smiles": "CCSc1nc(N)c(C#N)c(-c2ccco2)c1C#N", "z-score": -0.377}, {"smiles": "COc1ccc(-c2cc(C#N)nc(N3CCNCC3)n2)cc1", "z-score": 2.07}]}]}
